Measurements as given in PubChem BioAssay AID1851 (National Center for Advancing Translational Sciences (NCATS), 2009).
Where “and” joins values, the source holds several entries; their conditions need not be identical. Equal values may be shown once. Out of some 16,000 compounds screened, about 5,700 (36%) were called active. Inconclusive results (about 24%) are left out. This is one part of the list. Unmarked numbers belong to inactive results. The call rests on the fitted dose curve; in most records, active means well fitted curve in the direction sought with a large enough effect; inconclusive means small, poorly fitted or top-dose-only effect, or effect the other way; inactive means no such curve, though single readings can be large or run the other way.

Target: Cytochrome P450 1A2 (Homo sapiens) (UniProt P05177)
Sequence (P05177 whole entry, looked up): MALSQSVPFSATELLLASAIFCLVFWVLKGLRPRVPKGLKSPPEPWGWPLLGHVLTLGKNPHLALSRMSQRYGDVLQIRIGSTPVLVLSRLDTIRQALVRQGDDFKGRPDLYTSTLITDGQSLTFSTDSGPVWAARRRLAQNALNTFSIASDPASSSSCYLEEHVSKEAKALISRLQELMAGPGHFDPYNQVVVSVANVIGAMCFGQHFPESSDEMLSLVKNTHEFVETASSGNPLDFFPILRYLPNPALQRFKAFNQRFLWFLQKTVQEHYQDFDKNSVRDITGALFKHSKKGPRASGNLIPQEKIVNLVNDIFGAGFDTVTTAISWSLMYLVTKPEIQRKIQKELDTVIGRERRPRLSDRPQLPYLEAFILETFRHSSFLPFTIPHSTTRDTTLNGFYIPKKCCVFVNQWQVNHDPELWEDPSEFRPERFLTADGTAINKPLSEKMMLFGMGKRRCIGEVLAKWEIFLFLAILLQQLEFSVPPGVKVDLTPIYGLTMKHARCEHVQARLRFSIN
Experiment: Cytochrome panel assay with activity outcomes
Conditions: recombinant CYP, pro-luciferin dealkylation, luminescence, p450-cyp1a2; series mostly up to 57.1 µM
On the % scale 0 is the no-effect control and ±100 the full control effect.

| SMILES | AC50 | activity, negative = inhibition |
| --- | --- | --- |
| O=C(O)[C@@H]1C[C@H]1[C@@H](NP(=O)(c1ccccc1)c1ccccc1)c1ccccc1 | inactive | – |
| N#C/C(=C\c1ccc(O)c(O)c1)C(N)=S | 12.6 µM (active) and 6.31 µM (active) | – |
| c1ccc(N2CCC3(CCNCC3)CC2)cc1 | inactive | – |
| CCCCc1ccc(-c2nc(NC(=O)C3C4CCC(O4)C3C(=O)O)sc2C)cc1 (stereo not drawn) | 15.8 µM (active) | – |
| NCCc1c[nH]c2ccc(O)cc12 | 2 µM (active) | – |
| CN1[C@@H]2CC[C@H]1CC(O)C2 (stereo partly drawn) | inactive | – |
| Cc1c(C(=O)c2ccc3ccccc3c2)c2cccc3c2n1[C@H](CN1CCOCC1)CO3 | inactive | – |
| O=[N+]([O-])c1ccc(N2CCNCC2)cc1NC1CC1 | 0.708 µM (active) | – |
| Cc1ccc(N2C(=O)/C(=C/c3ccc(CN(CCC#N)S(C)(=O)=O)o3)C(=O)NC2=S)cc1C | inactive | – |
| CCCCCCCC/C=C\CCCCCCCC(N)=O | 6.31 µM (active) | – |
| CC(C)COC(=O)OCN1C(=O)CN(CCN2CC(=O)N(COC(=O)OCC(C)C)C(=O)C2)CC1=O | inactive | – |
| CC(C)[C@@]1(NC(=O)[C@@H]2C[C@H]3c4cccc5[nH]cc(c45)C[C@@H]3N(C)C2)O[C@]2(O)[C@H]3CCCN3C(=O)CN2C1=O | – | -12.6% [at 25.6 µM] |
| NC(N)=Nc1ccc2[nH]c3c(c2c1)C[C@]1(O)[C@@H]2Cc4ccc(O)c5c4[C@]1(CCN2CC1CC1)[C@@H]3O5 | inactive | – |
| NC[C@@H](CC(=O)O)c1ccc(Cl)cc1 | inactive | – |
| CC(C)(C)NC[C@H](O)c1cc(Cl)c(N)c(Cl)c1 | inactive | – |
| C[N+](C)(C)CCCCCC[N+](C)(C)C | inactive | – |
| N[C@H](CCl)C(=O)O | inactive | – |
| c1ccc([C@H]2CNCc3ccccc32)cc1 | inactive | – |
| COc1ccc2c(c1)[C@]13CCCC[C@@H]1[C@H](C2)NCC3 | inactive | – |
| CCCN1CCC[C@@H]2Cc3[nH]ncc3C[C@H]21 | inactive | – |
| COC(=O)C1=CCCN(C)C1 | inactive | – |
| N=C1c2ccccc2CN1NC(=O)c1ccc(F)cc1 | inactive | – |
| COCCCN1CCN(c2nnc3n2-c2sc(Br)cc2C(c2ccccc2Cl)=NC3)CC1 | inactive | – |
| CC(C)(C)c1o[nH]c(=O)c1C[C@H](N)C(=O)O | inactive | – |
| CCCN1CCC[C@H](c2cccc(C#N)c2)C1 | inactive | – |
| O=C(O)/C=C\c1ccc[c]([Sb](=[O])([OH])[OH])c1 | – | -9.5% [at 2.29 µM] |
| COc1ccc2c(c1OC)C(=O)O[C@H]2[C@H]1c2cc3c(cc2CCN1C)OCO3 | inactive | – |

| SMILES | AC50 | activity, negative = inhibition |
| --- | --- | --- |
| O=C(O)CSCC(=O)O | – | -2.34% [at 11.4 µM] |
| CN1CCc2cc(O)cc3c2[C@H]1Cc1ccc(O)c(O)c1-3 | 12.6 µM (active) | – |
| CN1[C@@H]2CC[C@H]1CC(NC(=O)c1nn(C)c3ccccc13)C2 (stereo partly drawn) | inactive | – |
| CCN(CC)CC#CCOC(=O)[C@@](O)(c1ccccc1)C1CCCCC1 | 1.26 µM (active) | – |
| CC(C)c1ccc(C(O)(C(=O)O)c2ccc(C(C)C)cc2)cc1 | – | -8.75% [at 11.4 µM] |
| CC[C@]1(OC(=O)CN)C(=O)OCc2c1cc1n(c2=O)Cc2cc3ccccc3nc2-1 | – | -17.6% [at 2.29 µM] |
| C[C@H](N)Cc1c[nH]c2ccc(OCc3cccs3)cc12 | 1.58 µM (active) and 126 nM (active) | – |
| C[C@]12N[C@H](Cc3ccccc31)c1ccccc12 | inactive | – |
| COC(=O)N1CCC2(CCCN(C)C2)CC1 | inactive | – |
| CCCN1CC[C@@H]2c3cc(O)ccc3CC[C@H]21 | inactive | – |
| COc1ccc(C(=O)OC2C[C@H]3CC[C@@H](C2)N3C)cc1OC (stereo partly drawn) | inactive | – |
| c1ccc(N2CC3(CCNCC3)C2)cc1 | inactive | – |
| c1csc(CN2CCCC3(CCNCC3)C2)n1 | inactive | – |
| COC(=O)N1CCC2(CCN(CC(C)C)CC2)CC1 | inactive | – |
| COC(=O)[C@H]1[C@@H](c2ccccc2)[C@@]2(c3ccccc3)Oc3ccccc3[C@@]1(O)[C@@H]2O | – | 4.61% [at 11.4 µM] |
| NC(N)=NS(=O)(=O)c1ccc(N)cc1 | inactive | – |
| Cc1ccc2cc3cc(C(=O)N4CCC5(CC4)OCCO5)oc3nc2c1 | 2.51 µM (active) | – |
| C=C1[C@@H]2CC[C@H]3[C@@]4(C)C[C@@H](O[C@@H]5O[C@H](CO)[C@H](OS(=O)(=O)O)[C@@H](OS(=O)(=O)O)[C@@H]5OC(=O)CC(C)C)C[C@@H](C(=O)O)[C@H]4CC[C@@]3(C2)[C@H]1O | inactive | – |
| CCCn1c(=O)c2[nH]c(C3CCCC3)nc2n(CCCOC(=O)c2ccc(S(=O)(=O)F)cc2)c1=O | inactive | – |
| COc1ccn(C)c(=O)c1C#N | inactive | – |
| COC(=O)C(O)(c1c(C)[nH]c2ccccc12)C(F)(F)F (stereo not drawn) | 15.8 µM (active) | – |
| CN1[C@@H]2CC[C@H]1CC(O[C@@H](c1ccccc1)c1ccc(Cl)cc1)C2 (stereo partly drawn) | inactive | – |
| CC(C(=O)c1c[nH]c2ccccc12)N1CCSCC1 (stereo not drawn) | 15.8 µM (active) | – |
| CP(=O)(O)C1=CCNCC1 | inactive | – |
| C[C@H](CCC(=O)O)[C@H]1CC[C@]2(C)[C@@H]3C(=O)C[C@H]4C(C)(C)[C@@H](O)CC[C@]4(C)[C@H]3C(=O)C[C@@]12C | – | -10.7% [at 11.4 µM] |
| CN1[C@H](CC(=O)c2ccccc2)CCC[C@H]1C[C@H](O)c1ccccc1 | 15.8 µM (active) | – |
